The full list was thinned out, with hits kept by preference.
ALOX12 inh – Primary qHTS assay for inhibitors of human arachidonate 12S-lipoxygenase (ALOX12): Round 2. Polyunsaturated fatty acid lipoxygenase ALOX12 (Homo sapiens), P18054. purified 12hLO, xylenol orange hydroperoxide absorbance. Potency, µM (series often up to 108 µM), inactives show at the highest dose activity change, negative = inhibition, actives largely listed as inhibitors. 1.1% of 580,000 active. AID 1671190, 2021; further: potency means the concentration at half of the fitted maximal effect
Target sequence (P18054 whole entry, looked up): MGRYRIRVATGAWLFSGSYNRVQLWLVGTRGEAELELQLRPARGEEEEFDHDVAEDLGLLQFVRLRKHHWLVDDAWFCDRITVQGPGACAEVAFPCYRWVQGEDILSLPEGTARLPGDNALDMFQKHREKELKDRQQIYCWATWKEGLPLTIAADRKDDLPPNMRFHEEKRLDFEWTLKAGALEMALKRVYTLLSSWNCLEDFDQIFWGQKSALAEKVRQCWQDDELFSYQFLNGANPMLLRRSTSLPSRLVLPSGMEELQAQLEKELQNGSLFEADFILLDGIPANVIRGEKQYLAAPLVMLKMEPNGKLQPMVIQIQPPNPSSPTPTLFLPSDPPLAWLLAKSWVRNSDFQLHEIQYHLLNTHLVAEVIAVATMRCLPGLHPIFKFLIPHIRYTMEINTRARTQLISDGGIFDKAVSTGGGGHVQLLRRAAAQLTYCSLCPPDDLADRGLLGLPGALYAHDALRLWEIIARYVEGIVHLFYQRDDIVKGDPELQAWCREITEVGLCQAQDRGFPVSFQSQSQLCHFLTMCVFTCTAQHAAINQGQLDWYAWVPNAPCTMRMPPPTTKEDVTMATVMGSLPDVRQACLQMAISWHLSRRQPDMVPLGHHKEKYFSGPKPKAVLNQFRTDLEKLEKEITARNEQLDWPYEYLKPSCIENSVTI
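Purified human 12hLO (150 nM final) in 25 mM Hepes, 0.01% Triton X-100, pH 7.0 was preincubated 15 min at room temperature with compound. Then 40 uM arachidonic acid was added, 30 min. Hydroperoxide was read by Fe-XO absorbance ratio 573/405 nm.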
HT1080 IDH1KD tx – qHTS for induction of synthetic lethality in tumor cells producing 2HG: qHTS for the HT-1080-IDH1KD cell line; AID 686971, 2013; Potency, µM (highest dose often 46.1 µM), inactives show top-dose activity, negative = toxicity, hits mostly cytotoxic; 2% of 360,000 active; HT-1080 IDH1 knockdown viability, ATP luminescence, 48 h;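 further: potency means the concentration at half of the fitted maximal effect; 0% = DMSO wells and -100% = cell-free medium wells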
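Cytotoxicity counter-line: IDH1KD HT-1080, 48 h, CellTiter-Glo. Curves classed by r2, magnitude and activity.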
IL-1B inflam inh – qHTS for Inhibitors of Inflammasome Signaling: IL-1-beta AlphaLISA Primary Screen | THP-1 LPS/ATP IL-1B secretion, AlphaLISA, 16 h; stronger effect = lower value | AID 743279, 2014 | activity change, % at 57.5 µM | 4.7% of 360,000 active; in the data active means activity change below about -50%; inconclusive means mostly about -30% to -49%
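THP-1 cells pretreated 1 hr with compounds (up to 57.5 uM final), then stimulated with LPS (250 ng/mL final) plus ATP (1.25 mM final); secreted IL-1B measured by AlphaLISA after 16 hr, decreased signal indicating inhibition.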
TDP1 cell CPT – qHTS for Inhibitors of human tyrosyl-DNA phosphodiesterase 1 (TDP1): qHTS in cells in presence of CPT; chicken DT40 Tdp1-/-;hTDP1 cells + 20 nM CPT, ATP luminescence, 48 h; Potency, µM (highest dose often 46.2 µM), without a hit: top-dose activity change, negative = growth inhibition, usual class: inhibitors; 12% of 420,000 active; AID 686979, 2013; further: potency means the concentration at half of the fitted maximal effect; nearly all actives have a fitted effect of over 55% in size
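Chicken DT40 Tdp1-/- cells stably complemented with human TDP1 were seeded at 400 cells/well in medium containing 20 nM camptothecin, exposed to pin-transferred compounds, and grown at 37 °C for at least 48 hr. Viability was read as ATP luminescence.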
DT40 TDP1 no CPT – qHTS for Inhibitors of human tyrosyl-DNA phosphodiesterase 1 (TDP1): qHTS in cells in absence of CPT; DT40 Tdp1-/- hTDP1 cells, no CPT, ATP luminescence, 48 h; Potency, µM (doses to about 46.2 µM), for the others: top-dose activity change, negative = growth inhibition, hits mostly inhibitors; 15% of 420,000 active; AID 686978, 2013; further: potency means the concentration at half of the fitted maximal effect; nearly all actives have a fitted effect of over 55% in size
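Stably hTDP1-transfected Tdp1-null chicken DT40 cells were treated with library compounds minus camptothecin and grown for at least 48 hr at 37 °C, after which cellular ATP was quantified by luminescence.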
HT1080-NT tox – qHTS for induction of synthetic lethality in tumor cells producing 2HG: qHTS for the HT-1080-NT fibrosarcoma cell line; HT-1080-NT fibrosarcoma viability, CellTiter-Glo ATP luminescence, 48 h; Potency, µM (top dose mostly 46.1 µM), for inactives: top-dose activity, negative = less viability, most hits filed as cytotoxic; 1.6% of 360,000 active;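 further: NT is the 2HG producing partner of a matched IDH1 knockdown line; potency means the concentration at half of the fitted maximal effect; 0% = DMSO-treated cells and -100% = media-only wells without cells; nearly all actives have a fitted effect of over 55% in size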
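750 cells/well, RPMI + 5% FBS; 2 h settle, compound pin-transfer, 48 h at 37 degrees C. CellTiter-Glo 10 min RT, luminescence. Normalized to DMSO and media-only wells.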
* marks the source's active call; other numbers are inactive results; ? = inconclusive; / = no result shown. Unless noted, the call rests on the fitted dose curve; in most records, active means well fitted curve in the direction sought with a large enough effect; inconclusive means small, poorly fitted or top-dose-only effect, or another doubt; inactive means no such curve, though single readings can be large; an effect the other way counts as inactive or inconclusive. Unless noted, on the % scale 0 is the no-effect control and ±100 the full control effect.

SMILES | ALOX12 inh | HT1080 IDH1KD tx | IL-1B inflam inh | TDP1 cell CPT | DT40 TDP1 no CPT | HT1080-NT tox
Cc1ccc(-n2cc(CN3CCN(C(=O)c4ncn[nH]4)CC3)c(-c3ccc(F)cc3)n2)cc1 | 6% | -4% | -59* | ? | 23µM* | 26%
CC(C)C[C@H](NC(=O)c1nc[nH]c1C(=O)N[C@@H](CCCCNC(=O)OC(C)(C)C)C(=O)OC(C)(C)C)C(=O)OC(C)(C)C | -4% | ? | -24 | 21µM* | 21µM* | ?
Cc1ccc(C2Cn3nnc(C(=O)N4CCN(C(=O)c5ccco5)CC4)c3CO2)cc1 (stereo not given) | -8% | / | / | / | / | /
CC(C)c1nc(N2CCN(C(=O)c3ccco3)CC2)c(C#N)c2c1COC(C)(C)C2 | -13% | ? | ? | 15µM* | 21µM* | ?
Cc1ccc2[nH]c(=O)c(CN(CCc3ccccc3)Cc3nnnn3CC3CCCO3)cc2c1 (stereo not given) | ? | -5% | -23 | ? | ? | -4%
COC(=O)c1ccc(F)c(NC(=O)c2ccccc2OC(F)F)c1 | -21% | / | / | / | / | /
COc1ccc(Nc2cc(C)nc3ccc(Cl)cc23)cc1 | -14% | / | / | / | / | /
CCC(Cc1ccccc1)NC(=O)c1ccc2nc(N3CCC(C)CC3)sc2c1 (stereo not given) | 0% | / | / | 21µM* | 10µM* | /
O=C(NCc1ccccc1)c1cc2cc(Cl)ccc2[nH]1 | -23% | / | / | / | / | /
N#C/C(=C\c1ccc(-c2ccc(C(=O)O)cc2)o1)C(=O)Nc1ccc(F)cc1 | ? | 4% | -9 | ? | 12µM* | -2%
O=C1Nc2ccccc2-n2nnnc2C1N1CCN(c2ccc(C(F)(F)F)cc2[N+](=O)[O-])CC1 (stereo not given) | 0% | ? | 1 | 23µM* | 16µM* | ?
O=C(Nc1cccc(Cl)c1)C1CCCC1 | 12% | / | / | / | / | /
COc1cccc(NC(=O)N2CCN(c3nc(-c4cccc(OC)c4)cs3)CC2)c1 | 1% | -27% | -16 | 5.2µM* | 5.2µM* | -3%
O=C(Nc1ccc(Cl)c(S(=O)(=O)Nc2ccccc2Cl)c1)c1cccs1 | -10% | ? | -93* | -13% | ? | ?
COCCNC(=O)c1ccc(OC2CCN(Cc3cnc(SC)nc3)CC2)c(Cl)c1 | 1% | / | / | / | / | /
Cc1cccc(/C=N/NC(=O)c2cc(-c3cccnc3)nc3c2c(C)nn3-c2ccccc2)c1 | 0% | 9% | -13 | ? | 23µM* | 17%
CC(C)(C)NC(=O)C(c1ccc(-c2ccccc2)cc1)n1c(=O)c(-c2ccccc2)nc2ccccc21 (stereo not given) | 1% | -2% | 12 | ? | ? | 2%
O=C(Nc1ccc(S(=O)(=O)N2CCOCC2)cc1)c1cc([N+](=O)[O-])ccc1Cl | -11% | ? | 21 | 16µM* | ? | ?
CCn1c(CN2CCCCC2)nc2cc(NC(=O)COc3ccccc3C(C)(C)C)ccc21 | -7% | / | / | -14% | -19% | /
COc1ccc(C2C(=O)N(C3CCCCCC3)CC(=O)N2Cc2ccccc2)cc1 (stereo not given) | ? | / | / | 23µM* | 26µM* | /
Cn1cc(C2CCN(C(=O)c3sc(Cl)c(Cl)c3Cl)CC2)c2ccccc21 | -11% | / | / | / | / | /

Bioassay records as filed in PubChem BioAssay.
